CYP2C9 inh – human CYP2C9 inhibition. actives 20% (n = 96,000). CYP2C9 Supersomes, luciferin-H conversion, luminescence. inhibition, % at 5 µM. P11712;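 active = blocking of liver enzyme CYP2C9 beyond about 50% at 5 µM, limit read from the data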
Target sequence (P11712 whole entry, looked up): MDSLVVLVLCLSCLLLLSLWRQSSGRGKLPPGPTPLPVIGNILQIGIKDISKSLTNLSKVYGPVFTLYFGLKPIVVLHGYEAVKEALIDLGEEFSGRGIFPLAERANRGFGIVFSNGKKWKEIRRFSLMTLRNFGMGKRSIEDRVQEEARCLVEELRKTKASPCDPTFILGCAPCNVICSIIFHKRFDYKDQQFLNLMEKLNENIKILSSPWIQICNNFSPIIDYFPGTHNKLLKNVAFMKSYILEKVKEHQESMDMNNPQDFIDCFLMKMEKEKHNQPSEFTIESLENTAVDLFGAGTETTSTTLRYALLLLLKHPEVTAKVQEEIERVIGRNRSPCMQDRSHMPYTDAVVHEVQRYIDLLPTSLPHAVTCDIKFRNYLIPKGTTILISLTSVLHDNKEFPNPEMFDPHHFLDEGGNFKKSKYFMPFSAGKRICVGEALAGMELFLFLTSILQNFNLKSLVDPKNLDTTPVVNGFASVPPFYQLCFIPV
CYP2C19 act – cytochrome P450 2C19 (human) activation; 96,000 tested, under 10 active; recombinant CYP2C19, luciferin-H EGE luminescence; active compounds read high; 0 = fully inhibited enzyme, 1 = untreated enzyme; activation factor at 5 µM; P33261;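 active = activation factor of at least 2 at 5 µM in the primary screen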
CYP2C9 act – CYP2C9 (human) activation; P11712; recombinant CYP2C9, luciferin-H conversion, luminescence; active compounds read high; factor 1 = untreated enzyme, 0 = blocked; activation factor at 5 µM; actives 1.4% (n = 96,000); AID 1024;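 active = activation factor of 2 or more for CYP2C9 at a 5 µM dose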
PLAP act – activates human placental alkaline phosphatase | P05187 | actives 1.2% (n = 96,000) | AID 696 | activation fold at 20 µM | purified PLAP enzyme, luminescent substrate read-out; active compounds read high; in the data active = activation fold above about 2
CYP2C19 inhib – blocks human cytochrome P450 2C19; P33261; inhibition, % at 5 µM; actives 21% (n = 96,000); CYP2C19 Supersomes, luciferin-H EGE luminescence, 30 min;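 active = CYP2C19 inhibition above a set limit at 5 µM in the primary screen, cut at about 50% in these data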
Numbers stand for hits; 0 = inactive; - = no result shown. Shown are actives, neighbours in structure and some others; about 31% of the full set was active somewhere.

SMILES	CYP2C9 inh	CYP2C19 act	CYP2C9 act	PLAP act	CYP2C19 inhib
Cc1coc(C)c1C(=O)CC1(O)C(=O)N(CCc2ccccc2)c2ccccc21 (stereo not drawn)	0	0	0	0	0
COc1ccccc1N1CCN(C(=O)c2ccncc2)CC1	86	0	0	0	100
COc1cccc(NS(=O)(=O)c2ccc3[nH]cc(C(=O)N(C)Cc4ccco4)c(=O)c3c2)c1	71	0	0	0	0
COc1cccc(NS(=O)(=O)c2ccc3[nH]cc(C(=O)NC4CC4)c(=O)c3c2)c1	52	0	0	0	0
S=C(Nc1ccccc1)Nc1cc(Cl)ccc1Oc1ccccc1	95	0	0	0	96
Cc1cc(C)cc(NS(=O)(=O)c2ccc3[nH]cc(C(=O)NCc4ccco4)c(=O)c3c2)c1	65	0	0	0	0
O=C(Nc1ccc2c(c1)nc1n2CCOC1)c1ccccc1	0	0	0	0	0
Cc1cc(Cl)cc2c1NC(=O)[C@]21[C@@H]2C(=O)N(Cc3ccccc3)C(=O)[C@@H]2[C@@H]2CCCN21	0	0	0	0	0
CCOC(=O)N1CCN(C(=O)c2ccc3c(c2)sc2nc(-c4ccc(OC)cc4)cn23)CC1	0	0	0	0	0
Cc1ccc(S(=O)(=O)c2c(C)nn(C(C)(C)C)c2OC(=O)c2ccco2)cc1	86.4	0	0	0	98.8
CSc1ccc(S(=O)(=O)NC2CCCCCC2)cc1	0	0	0	0	95.0
O=C(Cn1nnc(-c2ccccc2)n1)N=Nc1c(O)[nH]c2ccccc12	0	0	0	0	0
C/C(CCc1ccc2c(c1)OCO2)=N\N=C(/N)SC1CC(=O)N(c2ccc(Cl)cc2)C1=O (stereo not drawn)	54.7	0	0	0	0
CCn1c(SCC(=O)c2ccc(O)c(O)c2)nnc1-c1ccccc1	0	0	0	-	98.2
Cc1ccc(NC(=O)c2ccc(CNS(=O)(=O)c3cccc(C(F)(F)F)c3)cc2)cc1	0	0	0	0	0
Cn1c2ccccc2c2nn(-c3ccccc3)c(=O)cc21	0	0	0	0	71
Cc1cc(C)cc(N(C(=O)c2ccc3c(c2)OCO3)C2C=CS(=O)(=O)C2)c1 (stereo not drawn)	0	0	0	0	53.5
Cc1nn(C(C)(C)C)c(OC(=O)c2ccco2)c1Sc1ccccc1	61	0	0	0	0
CNC(=O)COC(=O)c1cc(NC(=O)c2ccco2)c(OC)c(OC)c1	54	0	0	0	0
COc1ccc(Cl)cc1N(C)C(=O)CCNC(=O)Cn1cnc2ccccc2c1=O	0	0	0	0	0
O=c1cc(-c2c(F)c(F)c(F)c(F)c2F)oc2c(F)c(F)c(F)c(F)c12	0	0	0	0	0
N#CCSc1ccsc1C(=O)Nc1ccc(F)cc1	0	0	0	0	53.1
O=C(NCCc1cccs1)C1CC(c2ccccc2[N+](=O)[O-])=NO1 (stereo not drawn)	0	0	0	0	0
Cc1cc(C)n(CCCNC(=O)c2ccc(S(=O)(=O)NCc3ccco3)cc2)n1	50	0	0	0	0
COc1cccc(NC(=O)NC2CCN(Cc3nnnn3Cc3ccc(F)cc3)CC2)c1	0	0	0	2.1	0
SMILES	CYP2C9 inh	CYP2C19 act	CYP2C9 act	PLAP act	CYP2C19 inhib
O=C(Nc1nc(-c2cccnc2)cs1)c1ccc(S(=O)(=O)N2CCOCC2)cc1	0	0	0	0	0
NC(=O)c1ccccc1-c1nc(-c2ccccc2)no1	0	0	0	0	0
O=CN1CCN(C(=O)c2ccccc2F)CC1	0	0	0	0	0
Cc1ccc2c(c1)C(O)(c1c(C)[nH]c3ccccc13)C(=O)N2 (stereo not drawn)	59.6	0	0	0	98.3
COc1cccc(OCCNc2cc(N3CCCCC3)ccc2[N+](=O)[O-])c1	70	0	0	0	0
Cc1ccc(S(=O)(=O)N2CCCC2)cc1S(=O)(=O)N1CCCC1	0	0	0	0	52
CC(C)c1ccc(-c2nnn(Cc3nc4ccccc4s3)n2)cc1	51	0	0	0	0
COc1ccc(Cl)cc1NC(=S)N1CCN(C(=O)c2ccco2)CC1	0	0	2	0	0
O=C(NCc1ccco1)C1(c2ccc(Br)cc2)CCCC1	70.0	0	0	0	0
CNC(=S)N1CCN(c2ccc(OC)cc2)CC1	0	0	0	0	70
O=C(CC(SCCO)c1ccc2c(c1)OCO2)c1ccco1 (stereo not drawn)	72	0	0	0	98
O=C(CCN1C(=O)c2ccccc2C1=O)N1CCC(c2ccccc2)C1 (stereo not drawn)	0	0	0	0	72.3
O=C(O)CN1C(=O)CSc2ccccc21	0	0	0	0	0
CCOc1ccc(NC(=O)CSc2n[nH]c(=O)n2-c2ccccc2)cc1	0	0	0	0	0
C=CCN(CC=C)C(=O)Nc1cc(Cl)ccc1OC	0	0	2.7	0	85
Cn1cccc1C(=O)OCc1cc(Cl)cc2c1OCOC2	0	0	2.2	0	0
CC(c1ccccc1)C1C(C#N)=C(N)OC2=C1C(=O)CCC2 (stereo not drawn)	0	0	0	0	62
Clc1ccc(Br)cc1-c1nc(-c2ccncc2)no1	50.5	0	0	0	88.9
Cc1cc(=O)[nH]c(SCC(=O)Nc2nc(-c3ccccc3)cs2)n1	59.7	0	0	0	0
CCOC(=O)CSc1nnc([C@H](Cc2ccccc2)NC(=O)OC(C)(C)C)o1	0	0	0	0	0
Cc1cccc(NCCC(=O)c2ccc(Br)cc2)c1	0	0	0	0	0
CCOC(=O)c1c(C)nc2c(c1-c1cc(OC)ccc1OC)C(=O)c1ccccc1-2	0	0	0	0	0
COCCNC(=O)c1onc(CSc2ccc(C(C)C)cc2)c1C(=O)O	66	0	0	0	0
CCOC(=O)N1CCN(Cc2nc3c(c(=O)[nH]c(=O)n3C)n2CCCc2ccccc2)CC1	0	0	0	0	0
CCCCOc1cccc(C2(C(=O)O)CCCC2)c1	0	0	0	0	0
SMILES	CYP2C9 inh	CYP2C19 act	CYP2C9 act	PLAP act	CYP2C19 inhib
CCOC(=O)C1CCN(c2c(NC3CCCc4ccccc43)c(=O)c2=O)CC1 (stereo not drawn)	0	0	0	0	0
CCCCCOC(=O)c1[nH]c2c(c1C)C(=O)C(C(=O)OC)C(C)C2 (stereo not drawn)	0	0	0	0	0
O=C(NCc1ccco1)C1CCCCN1S(=O)(=O)c1ccc(F)cc1 (stereo not drawn)	0	0	0	0	61
COc1ccc(NC(=O)C(c2ccc(OC)cc2)N(C)C(=O)CNC(C)=O)cc1 (stereo not drawn)	0	0	0	0	0
CC(=O)Nc1cccc(NC(=O)C2CCCN2C(=O)Nc2cccc(C)c2)c1 (stereo not drawn)	0	0	0	0	0
CC(=O)Nc1ccc(SCC(=O)c2cc(C)n(C)c2C)cc1	0	0	0	0	79
COc1ccccc1NC(=O)CSc1nnc(C)o1	0	0	0	0	0
N/C(COc1cccc(Cl)c1)=N\NS(=O)(=O)c1ccccc1	0	0	0	0	0
Cn1c(Oc2ccccc2NCc2cccc(Br)c2)cc(=O)n(C)c1=O	0	0	0	0	0
CCCCN(CCCC)C(=O)CSc1nnc(-c2cc(OC)c(OC)c(OC)c2)o1	0	0	0	0	0

Compound activity as filed in PubChem BioAssay.
